The whole screen tested about 310,000 compounds, of which about 2,200 (0.71%) showed an effect of 50% or more. The effect is printed as a negative number. This excerpt belongs to a sample that is enriched for strong results.
Each molecule was assayed against human ether-à-go-go-related gene (hERG) potassium channel (human, UniProt Q12809) (assay: primary screen, population patch clamp on CHO cells stably expressing hERG; higher = less effect of the substance).
Sequence of human ether-à-go-go-related gene (hERG) potassium channel (Q12809 whole entry, looked up): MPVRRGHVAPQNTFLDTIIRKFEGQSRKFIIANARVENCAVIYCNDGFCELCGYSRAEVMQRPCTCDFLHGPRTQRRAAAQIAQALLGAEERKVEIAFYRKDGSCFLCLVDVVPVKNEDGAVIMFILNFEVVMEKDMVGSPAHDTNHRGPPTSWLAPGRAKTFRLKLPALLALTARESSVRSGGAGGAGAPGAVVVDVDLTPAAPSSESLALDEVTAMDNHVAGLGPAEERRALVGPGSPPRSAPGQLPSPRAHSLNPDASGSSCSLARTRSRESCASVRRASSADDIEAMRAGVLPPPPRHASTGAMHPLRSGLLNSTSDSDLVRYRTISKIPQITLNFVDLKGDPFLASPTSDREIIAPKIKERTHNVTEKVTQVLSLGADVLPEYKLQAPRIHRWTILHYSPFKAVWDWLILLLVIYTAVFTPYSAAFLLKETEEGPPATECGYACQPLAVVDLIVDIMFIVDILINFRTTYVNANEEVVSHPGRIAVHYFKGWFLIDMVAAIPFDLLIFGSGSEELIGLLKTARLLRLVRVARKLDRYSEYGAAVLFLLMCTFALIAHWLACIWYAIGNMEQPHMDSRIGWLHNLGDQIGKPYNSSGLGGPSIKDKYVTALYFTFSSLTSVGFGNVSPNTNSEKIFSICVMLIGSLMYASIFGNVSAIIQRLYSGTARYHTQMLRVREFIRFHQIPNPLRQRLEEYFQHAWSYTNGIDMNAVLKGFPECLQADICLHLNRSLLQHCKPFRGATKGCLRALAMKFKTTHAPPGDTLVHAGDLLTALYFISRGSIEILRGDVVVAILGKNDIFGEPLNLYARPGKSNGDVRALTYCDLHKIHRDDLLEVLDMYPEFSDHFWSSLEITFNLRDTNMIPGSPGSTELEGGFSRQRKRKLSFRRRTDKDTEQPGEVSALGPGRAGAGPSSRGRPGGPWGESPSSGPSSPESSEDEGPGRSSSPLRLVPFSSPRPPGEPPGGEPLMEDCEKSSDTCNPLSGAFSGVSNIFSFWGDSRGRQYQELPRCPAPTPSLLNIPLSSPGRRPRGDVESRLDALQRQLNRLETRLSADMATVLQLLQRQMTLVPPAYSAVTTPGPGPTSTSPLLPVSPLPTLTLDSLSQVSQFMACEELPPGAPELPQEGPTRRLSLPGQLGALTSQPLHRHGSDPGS

Row | SMILES | hERG current change (%, negative = inhibition) at 1uM
1 | Cl.O=S(=O)(c1ccc2ccccc2c1)N(CC(O)CN1CCOCC1)c1ccccc1 (stereo not drawn) | -21.2%
2 | O=C(Nc1ccc(Cl)c(Cl)c1)N(CCCN1CCOCC1)Cc1cccs1 | -41.8%
3 | CCOC(=O)c1cc2c(=O)n3cccc(C)c3nc2n(CCCOC)c1=NC(=O)c1cccnc1 | -65.4%
4 | COc1ccc(CCNCC(O)COc2ccc(Cl)cc2)cc1OC.Cl (stereo not drawn) | -56%
5 | COc1cc(/C=C/C2=CC(C)(C)NC(=S)N2)cc(OC)c1OC | 8.95%
6 | COc1ccc(C(=O)N2CCCN(C)CC2)c(OC)c1 | 11%
7 | CCC(=O)c1ccc(OCC(O)Cn2nc(C)c(Br)c2C)cc1 (stereo not drawn) | -100%
8 | O=C(Cn1c(=O)oc2ccccc21)Nc1ccc(Br)cc1 | 12.5%
9 | COc1cccc(-c2cc(CC3(O)CCN(CCCc4ccccc4)CC3)on2)c1 | -39.3%
10 | Cc1ccccc1C(=O)c1cccn1CC(=O)NCCCN1CCc2ccccc2C1 | -70%
11 | O=C(CSc1ncn[nH]1)c1cccc([N+](=O)[O-])c1 | 11.5%
12 | O=C(CN1CCN(C(=O)c2ccccc2)CC1)Nc1ccc(Br)cn1 | -72.1%
13 | O=C(Nc1ccnn1C1CCN(Cc2ccccc2F)CC1)C1CCCC1 | -6.15%
14 | CNC(=O)CSc1nc(-c2ccccc2)c(-c2ccccc2)[nH]1 | 3.72%
15 | COc1ccccc1-n1c(-c2ccc(Cl)cc2)c[nH]c1=S | 9.1%
16 | N=c1c2c(-c3ccccc3)c(-c3ccccc3)oc2ncn1CCN1CCOCC1 | -63.5%
17 | O=S(=O)(c1ccc(Cl)cc1)N1CCN(C2CCN(Cc3ccccc3)CC2)CC1 | -59%
18 | CCOC(=O)/C(=C/Nc1ccc(F)c(F)c1)[N+](=O)[O-] | 13%
19 | COc1ccc(OCCCN2CCCC(C)C2)cc1 (stereo not drawn) | -2.33%
20 | CC[n+]1c(/C=C/c2ccc(OC)c(OC)c2)ccc2ccccc21.[I-] | 13.8%
21 | O=C(Cn1nc(-c2ccccc2)ccc1=O)Nc1ccc(-n2cnnn2)cc1 | 9.23%
22 | Cc1cc(C)c([C@@H]2C[C@H]3CN(C4CCCC4)C(=O)[C@]34CCCN24)c(-n2cccn2)c1 | -71.7%
23 | Cc1cccc(Nc2nc(N)nc(CN3CCN(Cc4ccc5c(c4)OCO5)CC3)n2)c1 | -74.3%
24 | O=c1c2c3c(sc2n(CCN2CCCCC2)c(=O)n1Cc1ccco1)CCCCC3 | 3.26%

Row | SMILES | hERG current change (%, negative = inhibition) at 1uM
25 | O=C(NCCc1ccccc1)/C(=C\c1ccccc1)NC(=O)c1ccco1 | 9.3%
26 | C/C(=N\OCC(=O)Nc1ccc(OC(F)(F)F)cc1)c1ccc2c(c1)OCCO2 | 6.61%
27 | CCC(=O)N(CCCN(C)C)c1nc(-c2cc(OC)ccc2OC)cs1.Cl | -8.76%
28 | CC1CCN(C(=O)c2cccc(S(=O)(=O)N3CCCCC3)c2)CC1 | 2.17%
29 | O=C(Cc1coc2cc3c(cc12)CCC3)NCC1(N2CCCCC2)CCCCC1 | -59.2%
30 | CC(C)C(C(=O)C=[N+]=[N-])N1C(=O)c2ccccc2C1=O (stereo not drawn) | 11.2%
31 | O=C(CCC1COc2ccccc2O1)NCC1COc2ccccc2O1 (stereo not drawn) | 6.41%
32 | C=CCNC(=O)c1onc(CSc2cccc(OC)c2)c1C(=O)O | 18.7%
33 | COc1ccccc1OCc1ccc(C(=O)NN)cc1 | 5.11%
34 | O=C(O)C1CCCN1c1nc(-c2ccc(Cl)c(Cl)c2)cc(C(F)(F)F)n1 (stereo not drawn) | 7.97%
35 | OCCC1CN(Cc2cccn2-c2cccnc2)CCN1Cc1ccccc1 (stereo not drawn) | -7.57%
36 | O=C(c1ccccc1)N1CCN(C(=O)c2ccc([N+](=O)[O-])cc2)CC1 | -4.32%
37 | COc1cc(NC(=O)c2ccc(F)cc2)c(OC)cc1NC(=O)CN1CCOCC1 | 3.57%
38 | Cc1c(NC(=O)/C(C#N)=C/c2ccccc2)c(=O)n(-c2ccccc2)n1C | 8.78%
39 | Cl.O=C(CN1CCCCC1)c1ccc(F)cc1 | 7.09%
40 | COC(=O)c1cccc(OCC(O)Cn2ccnc2)c1 (stereo not drawn) | 0.869%
41 | CCC(NS(=O)(=O)c1ccc(C)cc1)C(=O)N1CCOCCOCCOCC1 (stereo not drawn) | 20.3%
42 | Cn1nnnc1SCC(=O)NC(C)(C)C | 7.36%
43 | C=CCOc1ccccc1CN1CCC(Oc2cc(C(=O)NC3CC3)ccc2OC)CC1 | -66.6%
44 | CCCCCn1c(N2CCN(Cc3ccccc3)CC2)nc2c1c(=O)[nH]c(=O)n2C | -77%
45 | CCOc1ccc(N2C(=O)CC(N3CCN(C4CCc5ccccc5C4)CC3)C2=O)cc1 (stereo not drawn) | -65.5%
46 | O=C(CNC(=O)/C(=C\c1ccccc1)NC(=O)c1ccc(Br)cc1)OCc1ccccc1 | -68.1%
47 | O=C(Nc1ccnn1C1CCN(Cc2ccc(O)c(Cl)c2)CC1)C1CCCC1 | -6.39%
48 | CCNc1nc2nc3ccc(C)cn3c(=O)c2cc1C(=O)NCC1CCCO1 (stereo not drawn) | -31.2%

Row | SMILES | hERG current change (%, negative = inhibition) at 1uM
49 | COc1ccc(C(=O)Nc2ccc(NC(C)=O)cc2)cc1S(=O)(=O)N1CCCC1 | 16.9%
50 | COc1ccnc2c1c(=O)n(Cc1cccc(F)c1)c(=O)n2C | 8.91%
51 | COc1ccc(OC)c(-c2csc(N(Cc3ccco3)C(=O)c3cccs3)n2)c1 | -0.179%
52 | Cc1ccc(Cl)cc1NC(=O)c1ccc(CSc2nnnn2C)cc1 | 9.74%
53 | N=C(N)Cc1ccccc1Sc1ccccc1.O=C(O)/C=C\C(=O)O | 5.87%
54 | COc1ccc(S(=O)(=O)N2CCCC2CNC(=O)C(=O)NC2CCCCCC2)cc1 (stereo not drawn) | -3.96%
55 | CCOC(=O)c1c(C)[nH]c(C(=O)N2CCN(C(=O)OCC)CC2)c1C | 7.64%
56 | Cc1ccc(OCCCCN2CCC(C)CC2)cc1.O=C(O)C(=O)O | -0.565%
57 | COc1cc(SC)ccc1C(=O)N1CCc2ccccc21 | 13.9%
58 | CCc1ccc2oc(-c3cc(N)ccc3Cl)nc2c1 | 12%
59 | CCOc1cc(S(=O)(=O)N2CCN(CC)CC2)ccc1Cl | 6.75%
60 | COc1ccccc1C(=O)Nc1c(C(=O)N(CCN(C)C)Cc2ccco2)oc2ccccc12 | -27.4%
61 | Cc1ccc(Nc2nc(N)nc(CN3CCN(Cc4ccccc4)CC3)n2)cc1Cl | -24.5%
62 | COc1cc(S(=O)(=O)N(Cc2cccnc2)Cc2ccco2)ccc1-n1cnnn1 | -10.7%
63 | COc1ccc(C)cc1NC(=O)C1CCCN(S(=O)(=O)c2ccc(-n3cnnn3)cc2)C1 (stereo not drawn) | -71.4%
64 | O=C(NCCc1cccc(Cl)c1)c1cc2ccccc2oc1=O | 12.5%
65 | COCCN1C(=O)C(=O)/C(=C(/O)c2ccc(S(=O)(=O)N3CCCCC3)cc2)C1c1ccc(OC)cc1 (stereo not drawn) | 11.9%
66 | C/C(=N\NC(=O)CN1CCN(S(=O)(=O)c2ccc(C)cc2)CC1)c1ccncc1 | -77.6%
67 | CSc1ccc(/C=N/NC(=O)CN2CCN(Cc3ccc(C)cc3)CC2)cc1 | 2.67%
68 | CCCCCCCCCCOC(=O)Cn1c(COc2ccccc2OC)[n+](C)c2ccccc21.[Cl-] | -33.2%
69 | CC1Cc2cc(/C(O)=C3\C(=O)C(=O)N(Cc4ccncc4)C3c3ccccc3F)ccc2O1 (stereo not drawn) | 17.9%
70 | COc1ccc(Nc2nc(N)nc(CN3CCN(c4ccc(F)cc4)CC3)n2)cc1 | -19.3%
71 | CCCc1nnc(NC(=O)c2nc(S(=O)(=O)Cc3cccc(C)c3)ncc2Cl)s1 | 21%
72 | COc1ccccc1CNC(=O)C1(c2ccc(Cl)cc2)CC1 | 0.547%

Row | SMILES | hERG current change (%, negative = inhibition) at 1uM
73 | O=P(C(Cl)Cl)(N1CCOCC1)N1CCOCC1 | 17.8%
74 | CCOC(=S)SCC(=O)Nc1nc(-c2ccccc2)cs1 | 29.9%
75 | Cc1c(NC(=O)c2cc(-n3cnnc3)ccc2Cl)cccc1-c1nc2ccccc2s1 | -9.7%
76 | Cc1ccc(Cl)cc1N1CCN(C(=O)CNC(=O)c2ccc(Br)o2)CC1 | 4.64%
77 | COc1ccc(C)cc1S(=O)(=O)N(CC(=O)N1CCCC1)c1ccccc1 | 4.54%
78 | CCN(CC)c1ccc(NC(=O)CN2CCN(c3ccccc3F)CC2)cc1 | 7.06%
79 | Cc1ccc2cc(CN(CCN(C)C)C(=O)Nc3ccc(Cl)cc3)c(=O)[nH]c2c1 | -20.7%
80 | CCOC(=O)CNC(=O)CSc1nnnn1-c1ccc(C)c(C)c1 | 0.993%
81 | Nc1c(C(=O)NCCN2CCOCC2)c2nc3ccccc3nc2n1-c1ccccc1 | -3.09%
82 | O=C(c1c(F)cccc1F)N1CCN(c2ncccn2)CC1 | 12.5%
83 | Brc1ccc(NC(c2ccccc2)c2ccncc2)cc1.Cl (stereo not drawn) | 17.3%
84 | CCN1CCN(c2ccc(NC(C)=O)cc2Cl)CC1 | 10.3%
85 | CCOC(=O)Cc1csc(NC(=O)CSc2nnnn2-c2ccc(C)c(C)c2)n1 | 10%
86 | Cc1ccc(-c2nn3c(C)nnc3s2)cc1NC(=O)COc1ccc(Cl)cc1 | -74.3%
87 | Clc1cccc(OCCCCN2CCCCC2)c1 | -4.66%
88 | CC1CCN(CCCCOc2ccc(C(=O)c3ccccc3)cc2)CC1.O=C(O)C(=O)O | -72.4%
89 | Cc1cc(N2CCC(C)CC2)nc2ccc(N3C(=O)CCC3=O)cc12 | 9.64%
90 | O=C(CN1CCN(Cc2ccc3c(c2)OCO3)CC1)NCC(F)(F)F | 11.2%
91 | COc1cccc(CCc2nnc(N)s2)c1 | 13.2%
92 | O=C(O)c1ccc(S(=O)(=O)c2ccc3c(c2)C(=O)N(NC(=O)c2ccncc2)C3=O)cc1 | 5.01%
93 | O=[N+]([O-])c1ccc(-c2ccc(S(=O)(=O)NCCN3CCCC3)cc2)cc1 | -77.3%

Reference: PMC4336329 (PLoS ONE, 2015)
